The source made the active and inactive calls. How the calls were made is not given here.
Tested on: HIV-1 nucleocapsid protein NCp7 (binding to TG oligonucleotide)
Experiment: HIV Nucleocapsid (AID 346);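 further: potency is for inhibitors that block NC binding and lower polarization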
Details: HIV-1 NC / fluorescein-TGTGTGTG probe, fluorescence polarization
How it was run: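 10 nM TG4xF probe with 100 nM nucleocapsid protein in high-salt Hepes pH 7.5 (250mM NaCl) containing 1uM ZnCl2 and reducing agents. Compound inhibition of binding was read as fluorescein polarization after 1 hr at room temperature.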
Potency means the concentration at half of the fitted maximal effect.

Row | SMILES | Potency
1 | COc1cccc(Nc2ncc3nc(-c4ccc(Cl)cc4)c(=O)n(C[C@H]4CCCO4)c3n2)c1 | > 20 µM (inactive)
2 | COc1ccc(CNc2cc(-c3ccccc3C)ncn2)c(OC)c1 | > 20 µM (inactive)
3 | O=C(c1ccco1)N1CCC2(CC1)CCN(c1ccccn1)CC2 | > 20 µM (inactive)
4 | COc1cccc(Cn2c(=O)c(C)nc3cnc(N4CCNCC4)nc32)c1 | > 4 µM (inactive)
5 | O=c1c(CCc2ccccc2)nc2cnc(Oc3ccccc3)nc2n1C1CC1 | > 20 µM (inactive)
6 | CN(C)Cc1ccccc1-c1ccc2ncnc(NCc3cccs3)c2c1 | > 20 µM (inactive)
7 | Cn1cc(-c2nc3cnc(N4CCNCC4)nc3n(CCC#N)c2=O)c2ccccc21 | > 20 µM (inactive)
8 | Cc1noc(C)c1C(=O)N1CCC2(CC1)CN(Cc1cc(C(F)(F)F)cc(C(F)(F)F)c1)C2 | > 20 µM (inactive)
9 | COc1cccc(-c2cncnc2NCc2ccccc2)c1 | > 20 µM (inactive)
10 | N#Cc1cccc(NC(=O)N2CC[C@@]3(CCCN(C(=O)c4ccncc4)C3)C2)c1 | > 20 µM (inactive)
11 | COc1ccccc1CNc1nc(-c2cccc(C#N)c2)nc2ccccc12 | > 20 µM (inactive)
12 | N#CCCn1c(=O)c(-c2ccccc2)nc2cnc(N3CCNCC3)nc21 | > 20 µM (inactive)
13 | Cc1noc(C)c1-c1ccc2ncnc(N(C)Cc3ccco3)c2c1 | > 20 µM (inactive)
14 | COc1ccc(-n2c(=O)c(C)nc3cnc(N(C)C)nc32)cc1 | > 20 µM (inactive)
15 | Cc1noc(C)c1C(=O)N1CCC[C@@]2(CCN(C(=O)Nc3cccc(C#N)c3)C2)C1 | > 20 µM (inactive)
16 | Cc1noc(C)c1C(=O)N1CCC[C@@]2(CCN(C(=O)Nc3cccc(F)c3)C2)C1 | > 20 µM (inactive)
17 | COc1cccc(-c2cncnc2NCCc2c[nH]c3ccc(OC)cc23)c1 | > 20 µM (inactive)
18 | COc1ccccc1CNc1ncnc2ccc(-c3ccoc3)cc12 | > 20 µM (inactive)
19 | CCNc1ncc2nc(-c3ccc(Cl)cc3)c(=O)n(CCC#N)c2n1 | > 20 µM (inactive)
20 | Cc1nc2cnc(N3CCOCC3)nc2n(C)c1=O | > 20 µM (inactive)
21 | COc1ccccc1CNc1ncncc1-c1ccc2c(c1)OCO2 | > 20 µM (inactive)
22 | FC(F)(F)c1ccccc1-c1ccc2ncnc(NCc3cccs3)c2c1 | > 20 µM (inactive)
23 | CC(C)CN1CCCC2(CCN(C(=O)c3cccc(F)c3)CC2)C1 | > 20 µM (inactive)
24 | COc1ccc(NC(=O)N2CC3(CCN(C(C)=O)CC3)C2)cc1 | > 20 µM (inactive)
25 | Cc1noc(C)c1C(=O)N1CCC2(CC1)CN(c1ccccn1)C2 | > 20 µM (inactive)

Reference: PubChem BioAssay (NCATS)
